The text below walks through data of PubChem BioAssay AID1259400 (National Center for Advancing Translational Sciences (NCATS), 2018).

Values joined by “and” are separate entries in the source; they are usually repeats but may differ in a detail not shown here. Identical values can stand only once. Out of some 350,000 compounds screened, about 2,100 (0.6%) were called active. Inconclusive results (about 1%) are left out.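 Rule for the calls: active = activity change of -60% or lower, but not beyond a set lower limit; inconclusive = change between -60% and -40%, or beyond the set limit; inactive = change above -40%.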 The full list was thinned out, with actives kept by preference.
% is set by controls: 0 for no effect and ±100 for the full control effect.

The test deals with Relaxin receptor 1 (Homo sapiens) (UniProt Q9HBX9). The test is described as follows: qHTS Assay for Antagonists of the Relaxin Receptor RXFP1. Conditions: HEK293-RXFP1, relaxin-stimulated cAMP HTRF, 30 min; at 57.5 µM; stronger effect = lower value. In general terms: qHTS replaces the single test concentration by a dilution series.
Relaxin receptor 1 (Homo sapiens), sequence (Q9HBX9 whole entry, looked up): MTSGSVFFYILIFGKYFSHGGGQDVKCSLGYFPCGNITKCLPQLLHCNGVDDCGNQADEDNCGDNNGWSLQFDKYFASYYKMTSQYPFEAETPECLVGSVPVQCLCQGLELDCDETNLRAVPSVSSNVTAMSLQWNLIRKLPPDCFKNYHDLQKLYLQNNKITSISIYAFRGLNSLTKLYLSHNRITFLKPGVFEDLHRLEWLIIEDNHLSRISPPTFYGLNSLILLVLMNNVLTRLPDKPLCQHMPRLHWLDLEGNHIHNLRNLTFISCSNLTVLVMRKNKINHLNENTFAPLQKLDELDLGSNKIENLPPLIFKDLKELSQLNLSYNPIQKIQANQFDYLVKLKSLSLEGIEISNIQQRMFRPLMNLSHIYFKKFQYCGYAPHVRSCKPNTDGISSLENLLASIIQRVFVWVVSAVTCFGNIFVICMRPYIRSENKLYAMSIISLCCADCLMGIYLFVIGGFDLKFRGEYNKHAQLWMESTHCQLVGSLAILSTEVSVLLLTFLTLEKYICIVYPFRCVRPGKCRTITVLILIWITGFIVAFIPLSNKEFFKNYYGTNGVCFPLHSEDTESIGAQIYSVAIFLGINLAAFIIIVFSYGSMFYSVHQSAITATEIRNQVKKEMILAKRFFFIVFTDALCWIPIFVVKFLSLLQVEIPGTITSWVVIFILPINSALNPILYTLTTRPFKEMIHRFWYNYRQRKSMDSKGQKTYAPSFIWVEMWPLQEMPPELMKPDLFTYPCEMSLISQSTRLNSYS
As to `Cc1cccc(NC(=O)Cn2cc(S(=O)(=O)Cc3ccccc3Cl)c3ccccc32)c1`, the activity change, negative = inhibition was -19.7% (inactive).

`COc1ccc(CCNC(=O)c2ccc3c(c2)nc(C)n3-c2ccc(Br)cc2)cc1OC`: the activity change, negative = inhibition is -27.1% (inactive). Then `O=C(CSc1ccc([N+](=O)[O-])cn1)Nc1ccc(N2CCOCC2)c(Cl)c1`, with -1.58% (inactive); and `CC(=N\NC(=O)c1cc(Br)ccc1O)/C(=N/O)C(=O)Nc1ccccc1`, with -80.9% (active). Turning to `O=C(Nc1ccccc1Cl)/C(Cl)=C(\Cl)S(=O)c1ccccc1` (stereo unspecified), the activity change, negative = inhibition was -106% (active). Consider `COC(=O)Nc1nc2ccc(C(=O)C3CC3)cc2[nH]1`, for which the activity change, negative = inhibition is 14.8% (inactive). Then `CCCCOc1ccc(CN2C(=O)C(=O)c3cc(Br)cc(C)c32)cc1OC`, with -71.4% (active).

For the compound `CC(C)N=C1CCCC1C(=S)SSC(=S)C1CCCC1=NC(C)C` (stereo unspecified), the activity change, negative = inhibition was -72.7% (active). Then `O=C(Nc1nc2c(s1)CCCC2)c1ccccc1F`, with -33.1% (inactive); and `CCc1nc2ccc(C(=O)N3CCN(c4cccc(Cl)c4)CC3)cc2nc1CC`, with -23.6% (inactive) and -19.3% (inactive). In the case of `COc1ccc(OC)c(NC(=O)CSC2=Nc3ccccc3C3=NC(CC(=O)NCc4ccc(F)cc4)C(=O)N23)c1` (stereo unspecified), the activity change, negative = inhibition is -11.9% (inactive). To `O=C(NC1CC1)c1ccc(-c2ccccc2)cc1` belongs -5.32% (inactive); to `CCN1CCN(C(c2ccc(C)cc2)c2c(O)cc(C)n(Cc3ccco3)c2=O)CC1` (stereo unspecified), -15.2% (inactive). As for `COc1ccc(N2CCN(C(=O)C3CCCN(C(=O)c4cc5sccc5n4C)C3)CC2)cc1` (stereo unspecified), the activity change, negative = inhibition is -23.3% (inactive). Take `CCOC(=O)c1ccc(NC(=O)c2nc(SCc3ccc(F)cc3)ncc2Cl)cc1`: the activity change, negative = inhibition was 3.57% (inactive). In the case of `CCn1cc(C(=O)N2CCN(c3cc(Cl)ccc3C)CC2)c(=O)c2cc(S(=O)(=O)N3CCCC3)ccc21`, the activity change, negative = inhibition is -1.04% (inactive).

On to `CCc1ccc(N2C(=O)CN(S(=O)(=O)CC)CC2(C)C(=O)NC2CCCCC2)cc1` (stereo unspecified), for which the activity change, negative = inhibition was 4.08% (inactive). Then `CCOC(=O)c1c(C)[nH]c(=S)c(C#N)c1-c1ccccc1`, with -118% (active); and `CCc1cccc(C)c1Nc1c(-c2ccc(N(C)C)cc2)nc2ncccn12`, with -15.1% (inactive); and `COc1cccc(/C=C2\SC(=S)N(CCCC(=O)N3CCOCC3)C2=O)c1`, with 9.2% (inactive). On to `Cc1cc(O)c(C(c2ccccc2)N2CCN(c3ccccc3F)CC2)c(=O)n1Cc1ccco1` (stereo unspecified), for which the activity change, negative = inhibition was -24.2% (inactive). To `COC(=O)/C=C\C(=O)Nc1cccc([N+](=O)[O-])c1` belongs -90.5% (active); to `Cc1cc(C)c2oc(C(=O)Nc3ccc(S(=O)(=O)N(C)c4ccccc4)cc3)cc(=O)c2c1`, -2.14% (inactive); to `CCOc1cccc2c1N[C@@H](c1ccc(C(=O)O)cc1)[C@H]1CC=C[C@@H]21`, -4.8% (inactive).

For the compound `Cc1ccccc1NC(=O)CSC(=O)c1ccccc1`, the activity change, negative = inhibition is -0.348% (inactive). On to `CCOc1ccc(-c2cc3c(=O)n(CC(=O)NCc4ccc(OC)cc4)ccn3n2)cc1`, for which the activity change, negative = inhibition was 4.95% (inactive).

In the case of `COC(=O)c1c(NC(=O)c2cc(=O)c3c(C)cc(C)cc3o2)sc2c1CCCC2`, the activity change, negative = inhibition is 3.21% (inactive). Take `CN[C@@H]1[C@@H](O)[C@@H](O[C@@H]2[C@H](O)[C@H](O[C@H]3OC(CN)=CC[C@H]3N)[C@@H](N)C[C@H]2N)OCC1(C)O` (stereo partly specified): the activity change, negative = inhibition is -9.15% (inactive). Then `COc1ccc2c(c1)Cc1sc(NC(=O)c3ccccc3Br)nc1-2`, with -16.9% (inactive); and `CC(=O)N/N=C(\C)c1ccc(Br)cc1Br`, with 3.93% (inactive).

As for `O=c1cnnc(Nc2ccccc2F)[nH]1`, the activity change, negative = inhibition was -93.6% (active). Then `CC1(C)OC[C@@H](COC(=O)CCc2ccc(OC[C@@H](O)CNCCNC(=O)N3CCOCC3)cc2)O1`, with -4.26% (inactive); and `S=c1[nH]nc(-c2cc(-c3ccsc3)n[nH]2)n1-c1ccccc1`, with -4.32% (inactive); and `N#CCSc1nc2c(c(=O)n1Cc1ccccc1)C1(CCCC1)Cc1ccccc1-2`, with -9.93% (inactive). In the case of `O=C(NCCN1CCOCC1)/C(=C/c1ccc(F)cc1)NC(=O)c1ccccc1`, the activity change, negative = inhibition is 12.6% (inactive). With `Cc1ccc(-c2nc3ccccn3c2Nc2c(C)cccc2C)o1`, the activity change, negative = inhibition was -10.4% (inactive). On to `O=C(CN1C(=O)S/C(=C\c2ccccc2F)C1=O)NCCCn1ccnc1`, for which the activity change, negative = inhibition is 4.7% (inactive).

Turning to `O=C(N/N=C/C=C/c1ccco1)c1cccs1`, the activity change, negative = inhibition was -79.6% (active). As for `CCN(CC)c1ccc(NS(=O)(=O)c2cc(-c3cc(C)no3)ccc2C)c(C)c1`, the activity change, negative = inhibition was -32.3% (inactive).

As to `CCc1ccc(NC(=O)c2sc3nc4c(cc3c2N)CN(CC)CC4)cc1`, the activity change, negative = inhibition is -24.5% (inactive). To `Cc1ccc(-n2nc(C)c(/C=N/NC(=O)c3cccs3)c2Cl)cc1` belongs -17.6% (inactive); to `CC1(C(=O)N/N=C/c2cc3c(cc2Br)OCO3)CC1(Br)Br` (stereo unspecified), -82.7% (active); to `O=C(NCCN1CCOCC1)c1ccc2c(c1)N(Cc1cccc(Cl)c1)C(=O)c1ccccc1S2(=O)=O`, 2.8% (inactive). Then `O=C(Nc1nnc(S(=O)(=O)N2CCCc3ccccc32)s1)c1cccc(F)c1`, with -23.2% (inactive); and `CCOc1ccc(-c2cc(C)n3nc(C(=O)Nc4ccc(C)c(C)c4)cc3n2)cc1`, with -24% (inactive); and `O=C(CN1CCSc2ccccc21)N1CCN(c2ccccc2)CC1`, with -6.69% (inactive). Then `Cc1cc(C)cc(OC(C)C(=O)Nc2nc3c(s2)CCCC3)c1` (stereo unspecified), with -103% (active). As to `CC(NCc1ccccc1OC1CCCC1)c1ccccc1` (stereo unspecified), the activity change, negative = inhibition is -60.9% (active). Then `CCCCOCCOC(=O)c1cccnc1`, with 8.56% (inactive); and `Cc1cc(-c2ccccc2)n2nc(-c3ccccc3)cc2n1`, with -15.7% (inactive); and `COCC(C)NS(=O)(=O)c1ccc(N2CCCCS2(=O)=O)cc1` (stereo unspecified), with -3.31% (inactive). For the compound `CC(Nc1nc(N2CCCC2)nc2ccccc12)c1ccccc1` (stereo unspecified), the activity change, negative = inhibition was -10.3% (inactive).

As for `CC(C)OCC(O)CN1CCN(C(c2ccccc2)c2ccccc2)CC1` (stereo unspecified), the activity change, negative = inhibition was -2.44% (inactive).

`CCCN(CCC)CCNC(=O)c1ccc2c(c1)NC(=O)C(CS(=O)(=O)Cc1cccc(Br)c1)N2` (stereo unspecified): the activity change, negative = inhibition is -10.4% (inactive).

Take `O=[N+]([O-])c1c(NCCO)cc(Sc2nc3ccccc3s2)c2nonc12`: the activity change, negative = inhibition is -71% (active).

On to `Cc1cc(C)cc(NC(=O)CSc2nc3nccnc3c(=O)n2CCc2c[nH]c3ccccc23)c1`, for which the activity change, negative = inhibition is 4.86% (inactive).

For the compound `Cc1ccc(-c2cc(C(=O)Oc3ccccc3Cl)no2)cc1C`, the activity change, negative = inhibition is -12.2% (inactive). Then `CC(OC(=O)CN1C(=O)c2ccccc2C1=O)C(=O)c1ccccc1` (stereo unspecified), with 6.31% (inactive). As to `Cc1nn(-c2ccccc2)c(Cl)c1/C=N/NC(=O)c1nn(C)cc1[N+](=O)[O-]`, the activity change, negative = inhibition was -8.41% (inactive). To `Cc1ccc(-n2ncc3c(NCCCn4ccnc4)ncnc32)cc1Cl` belongs -9.38% (inactive); to `Cc1ccc(CN2CCc3nc(N4CCN(C)CC4)ncc3C2)cc1`, -7.68% (inactive).

For the compound `NC(=O)COc1ccc(/C=N/NC(=O)C2CCCN2S(=O)(=O)c2ccc(Cl)cc2)cc1` (stereo unspecified), the activity change, negative = inhibition is -2.72% (inactive). As for `O=C(c1ccc(F)cc1)N1CCCC(c2nc(-c3cccs3)no2)C1` (stereo unspecified), the activity change, negative = inhibition is 2.8% (inactive). Then `CCc1ccc(S(=O)(=O)c2nnn3c2nc(N2CCN(CC)CC2)c2sccc23)cc1`, with -12.6% (inactive). To `Oc1c(Cl)cc(Cl)c(Cl)c1Cc1c(O)c(Cl)cc(Cl)c1Cl` belongs -62.6% (active). In the case of `O=C(Nc1ccccc1Cl)N1CCC(CN2CCCC2)CC1`, the activity change, negative = inhibition is 2.65% (inactive). Then `COc1cc(OC)c(NC(=O)N2CC3CCCN3c3ccccc32)cc1Cl` (stereo unspecified), with -23.5% (inactive); and `COc1cccc(Cn2c(SCc3ccc(C(=O)N4CCC(C)CC4)cc3)nc3ccncc32)c1`, with 0.54% (inactive).

Regarding `Cc1ccccc1CNC(=O)CCC(=O)N1Cc2ccccc2Oc2ncccc21`, the activity change, negative = inhibition was -120% (active). With `COC(=O)c1ccc(NCc2cc(O)ccc2O)cc1`, the activity change, negative = inhibition was -28.1% (inactive). To `CC(Oc1ccc(Br)cc1)C(=O)NC1CCCCCC1` (stereo unspecified) belongs -9.73% (inactive); to `Cc1cccc(Cn2c(SCc3ccc(C(=O)N4CCC(C)CC4)cc3)nc3ccncc32)c1`, -27.4% (inactive). In the case of `COC(=O)c1c(C)c(C)nc(N)c1C#N`, the activity change, negative = inhibition is 9.32% (inactive). As for `COc1cc(Cl)c(NC(=O)CC(C)S(=O)(=O)c2cc3c(cc2C)NC(=O)CO3)c(OC)c1` (stereo unspecified), the activity change, negative = inhibition was 0.439% (inactive).

For the compound `S=c1[nH]nc(-c2cc(-c3ccccc3)n[nH]2)n1/N=C/c1c2ccccc2cc2ccccc12`, the activity change, negative = inhibition is -78.7% (active). As to `C=C(C)COc1ccc(-c2nc(N)ncc2-c2ccccc2OC)c(O)c1`, the activity change, negative = inhibition was -62% (active).

On to `CCOc1ccc(-c2nc(N)ncc2-c2ccccc2OC)c(O)c1`, for which the activity change, negative = inhibition was -16% (inactive). Then `Cc1nn(C)cc1/C=N/NC(=O)c1sc2ccccc2c1Cl`, with -67.1% (active); and `CN(C(=O)CSc1nnc(NC(=O)Nc2ccccc2)s1)c1ccccc1`, with -2.91% (inactive); and `O=C(NCCCO)c1nn(-c2ccc(Cl)cc2)nc1CO`, with -16.3% (inactive). To `O=C(CCS(=O)(=O)c1cc(Br)cc2c1N(C(=O)C1CC1)CC2)Nc1ccc(Br)cc1F` belongs 2.95% (inactive); to `CCN(C(=O)CSc1nnc(C)n2c1cc1occc12)c1ccccc1`, -12.2% (inactive); to `C=CCC(C(=O)c1ccccc1)[N+](C)(C)CC=C` (stereo unspecified), -82.2% (active). Then `CCOC(=O)c1cnc2c(C)cc(C)cc2c1Nc1ccc(N2CCOCC2)cc1`, with -5% (inactive); and `Cc1c(NC(=O)Cc2ccccc2)cccc1-c1nc2cccnc2s1`, with 5.77% (inactive); and `N/C(=N\OC(=O)c1ccc([N+](=O)[O-])cc1)c1ccccn1`, with 8.07% (inactive). Take `Cc1ccc(Cl)cc1N1CCN(C(=O)c2cccn3c(=O)c4cc(Cl)ccc4nc23)CC1`: the activity change, negative = inhibition was 3.52% (inactive). Then `O=C1C=C(c2ccc(Cl)cc2)C(=O)N1Nc1ccccc1`, with -62.4% (active). To `Cc1cccc(Nc2cc(C)nc(-n3nc(C)cc3C)n2)c1` belongs -6.69% (inactive); to `CCC(CC)NC(=O)/C=C/c1cccc([N+](=O)[O-])c1`, 5.58% (inactive); to `Cc1cc(NC(=O)CSCC(=O)NC(C)c2ccccc2)no1` (stereo unspecified), 3.67% (inactive).
